According to the supplement of paper PMC6555819:

What was measured:
Assay in all cases: PBM binding z-score (relative to random genomic background probes); higher = stronger binding; sequences stand for … in GC…GCGATTGACAGCGTAGAATGAAGG
[1] = tested on: RARb homodimer (NR concentration 270 nM)
Procedure, shortened: (§1)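 Custom Agilent 4×180K protein-binding microarrays carried double-stranded probes, each with a 34-nt variable region. These regions held direct-repeat seeds, single-nucleotide variants, half-site ablations and random human genomic background sequences. Ligand-free nuclear receptor dimers were incubated on the arrays for 1 h, antibodies against each partner (one per run) detected binding, and scanned fluorescence was regression-normalized. Binding z-scores take the random background probes as reference.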

[2] = tested on: RARg:RXRa (NR concentration 270 nM, RXRa partner concentration 90 nM)
Procedure, shortened: as §1

[3] = tested on: RARg homodimer (NR concentration 270 nM)
Procedure, shortened: as §1

[4] = tested on: RXRa DBDmut IVT, anti-RXR (DBD mutation: RXRa K156A/R161A, NR concentration 90 nM)
Procedure, shortened: as §1

[5] = tested on: RXRa homodimer (NR concentration 180 nM)
Procedure, shortened: as §1

[6] = tested on: THRa:RXRa (NR concentration 90 nM, RXRa partner concentration 90 nM)
Procedure, shortened: as §1

[7] = tested on: THRa homodimer (NR concentration 90 nM)
Procedure, shortened: as §1

[8] = tested on: VDR homodimer (NR concentration 270 nM)
Procedure, shortened: as §1

Sequence	PBM binding z-score [1]	PBM binding z-score [2]	PBM binding z-score [3]	PBM binding z-score [4]	PBM binding z-score [5]	PBM binding z-score [6]	PBM binding z-score [7]	PBM binding z-score [8]
ACAGACAGGTGAAGAAGGTAACTCAGGCTATCAT	0.685	0.696	0.885	-0.215	0.527	1.32	0.0297	-0.131
CCAGACAGGTAAGAAGGTAACTCAGCCTCGATTA	-0.0494	0.201	0.207	-0.00945	0.0209	0.0122	0.113	-0.0609
TAGCCTAGGTCATTCAGGGGCCAGTACAGAAAGC	3.28	5.87	4.35	1.94	2.7	3.4	0.784	1.56
GCTGCTAGGTCAACTAATGGTCAGCTAAAGCTCG	3.51	5.28	5.52	1.38	2.65	2.74	0.777	-0.0577
CAAACTGGGTCAAAGGTCAAAGTCGAGCCAACCA	5.2	8.56	7.31	2.55	10.1	4.51	1.31	3.12
GGAGCGAGGGCAAAGTTGATAGCATCTGTCGACG	0.881	1.71	1.34	2.06	1.7	0.838	-0.34	0.99
CAAACTAGGTCAAGAGGTCAAAGACCGCTTCCCG	5.76	8.18	7.8	2.18	8.47	4.39	2.18	3.76
TTGAGTAGGTTACCAATGGGGCATTCAGCTTTCT	1.02	1.46	0.739	0.192	0.569	0.168	-0.426	0.0569
CGTCCAAGGTCAAGGTCAGTGAGAGAGACTCGAA	5.4	6.7	7.4	3.75	6.25	4.31	3.35	3.5
AGTCAAAGTTCACCTAGGTAACGTAAGATATGCT	4.16	5.65	6.29	4.26	4.86	3.51	0.406	3.86
ACAGACAGGTGATAAAGGTAACTCAGGCTATCAT	0.459	0.384	0.498	-0.109	0.225	1.15	-0.0543	-0.632
TGAATGAGGTTGTAAGATCAGGGAACGTTGCAAA	-0.435	-0.0347	0.0621	-0.583	0.396	0.192	-0.364	-0.21
TTACCAAGGTGATGGTCGTTGATCCCTCTGTAGA	0.0776	-0.376	-0.245	-0.261	0.284	0.769	0.35	-0.232
TCATATAGGTAATACAGATGAAAGTCGGCATCTA	-0.481	0.349	0.543	1.28	1.09	-0.0206	-0.254	0.0563
TCAGACAGGTAAAGGTAACTCAGGTACGCAGTCG	0.829	0.751	0.576	1.53	1.08	1.67	0.705	0.388
ATCTCTAGGTAAGACTCAGTTCAATGAAGAACGC	0.915	0.919	0.623	0.822	0.539	1.29	0.873	2.32
TCTATTAGTTGAAGGGCACCCGACGAGTCCGTTT	1.26	0.402	0.483	1.77	0.846	0.413	0.444	1.93
CTCGAAAGGTCGTGCTCATGTGAGTATACCAAAC	2.68	4.43	3.69	2.15	5.19	2.45	0.174	0.995
TCGAGTAGGTTAGTCGGGGCATCCAGCCAACATA	0.213	0.0156	-0.131	-0.109	0.28	1.05	-0.433	-0.177

Sequence	PBM binding z-score [1]	PBM binding z-score [2]	PBM binding z-score [3]	PBM binding z-score [4]	PBM binding z-score [5]	PBM binding z-score [6]	PBM binding z-score [7]	PBM binding z-score [8]
GCTATTATTTGAAAGGGCAACCGAATGATTCTCG	2.11	1.12	1.27	0.947	1.03	0.568	0.3	0.995
AATACAGGGTCACCAGGCCAGAGTAGGTACGAAT	3.63	6.17	6.17	2.62	7.47	3.85	1.88	2.7
AATAGCAGGCCAAGGGTCACTCAAGATTAGTCCG	3.86	4.1	3.92	0.264	4.46	2.8	0.187	1.06
TGAATGAGGTTAAAGATCAGGGAACGTGGCGTCG	0.677	2.23	1.12	1.61	3.81	2.5	0.44	0.484
TTACCAAGGCGAAGGTCGTTGATCCCTCTGTAGA	0.804	0.317	0.0659	0.0625	1.13	1	0.0881	0.564
GCTATAAGTTGAAAGGGCAACCGAATGATTCTCG	2.13	2.28	1.81	1.24	2.42	1.16	-0.205	0.188
AGTCAAAGTTCACTGGGTAACGTAAGATTCAGCT	3.82	5.43	5.94	4.4	4.47	1.92	-0.189	4.09
AATACAGGGTCACTAGGCCAGAGGAGGTACGAAT	3.25	5.14	5.04	2.54	5.66	3.34	1.54	2.73
TGTCGAAGTTCAAAGGTAACGTAAGTATCCACAC	2.43	4.25	3.04	3.6	5.18	2.81	-0.0887	2.72
AGAATGAGATTATTAAGATCAGGGAATTGCGGTC	-0.433	-0.202	0.0706	-0.35	-0.434	-0.315	-0.66	-0.308
CGAACTAGGCCAAGGACAGTGAATCTCCGCACGC	0.591	-0.0156	0.663	0.163	-0.0922	1.35	0.94	-0.0931
CCTATTAGTTGACCATAAGAGCAACCGAAGCTCG	0.851	0.678	0.927	0.811	0.6	0.468	0.721	1.03
CCAACTGGGCCATCAGGTCATTGATATCAACGTT	2.79	2	2.2	0.763	1.46	3.19	3.32	2.04
TCAGACAGGTGAGGGTAACTCAGGTACGCAGTCG	0.992	0.551	0.485	0.971	0.746	2.35	0.442	0.115
CAGCCTAGGACAGGGCCAGTATAGGAGGAACGTT	-0.1	-0.205	0.0959	-0.669	-0.283	0.127	-0.164	-0.467
TAGCTTAGGTCATTCAGGGGCCAGTATAGAAAGC	3.41	6.43	5.18	2.36	3.35	3.72	1.83	1.69
CAGCCTAGGTCAGGCCCAGTATAGGAGGAACGTT	2.11	2.54	3.21	-0.298	1.14	1.66	0.183	-0.788
TTACCAAGCTGAAGGTCGTTGATCCCTCTGTAGA	0.756	0.152	-0.231	-0.269	1.13	0.571	-0.583	0.305
ATATGTAGGTTAAGGGTCATTCATGTTGGTTCGC	4.2	4.74	3.5	2.3	6.14	3.43	1.52	4.27

Sequence	PBM binding z-score [1]	PBM binding z-score [2]	PBM binding z-score [3]	PBM binding z-score [4]	PBM binding z-score [5]	PBM binding z-score [6]	PBM binding z-score [7]	PBM binding z-score [8]
CCTAGTTGGTCAAGGTCATACACGCTATAGGTAC	4.18	4.12	4.33	2.53	4.46	4.03	3.75	4.48
ATCTCTAGGTAACATGTTCAGTGAAAGAGAGGAC	0.187	0.668	0.705	0.0522	0.565	1.04	0.541	-0.0529
CCTACTGGGCCAGAAAGGTCATTGATGCCGATAA	4.36	4.7	4.43	0.0732	5.18	2.88	0.378	2.56
CGAACGAGTGCATGAGTTGATAGCAAATGCCGAT	-0.322	0.343	0.307	3.2	0.414	-0.0112	-0.726	2.6
AGTCAAAGTTAATCTAGGTAACGTAAGATATGCT	-0.203	0.152	0.434	-0.168	0.0123	2.91	0.311	-0.189
CACGAAAGGTCGGTTGAGGTGAGTATACGGATAA	2.56	2.89	3.15	0.785	2.36	5.03	1.69	0.932
ACTTACGGTTCAACGAGGTTATAGCACGCGTATA	1.54	2.25	1.14	3.49	3.22	3.06	0.878	5.32
AGTATTAGTTGACTTAGGGCAACCGATACGACGC	1.29	0.595	1.02	0.0389	0.49	1.53	0.518	0.538
ACTAGCAGGCCAACGGTCACTCAAGATTAGTCCG	1.57	0.906	1.57	-0.139	0.345	-0.135	-0.434	-0.593
ACTATTAGTTGAGACGAGGGCCACCGATAGGTTG	0.318	0.392	0.514	0.0416	0.26	-0.0155	-0.379	-0.0608
ATATGTAGGTTAGCTGGGGTCATTCGGACTAGGC	3.59	4.28	2.86	2.17	5.36	5.12	3.5	5.38
TCATATAGGGAAAAGGTGAAAGTCGGTGTGGTAA	2.04	1.27	0.821	2.07	1.93	1.27	0.582	0.643
ATCGAAAGGTCGAAGGTGAGTAAACCCACCCGAA	2.45	4.43	3.92	1.23	4.9	2.15	0.0401	1.17
CACACTAGGTCACCGGAAGGTCAAAGTCCGCATG	5.83	8.21	7.39	2.24	6.53	4.79	3.54	3.61
TCTAGTTGGTCAAAGGTCACACACTCGAAATGCG	5.02	7.09	6.36	2.05	7.71	4.06	1.95	2.94
CCGACTGGGGCAAAGGTTACAATACTCAGTACGA	2.22	3.61	2.01	0.382	4.11	1.8	-0.161	0.239
GCTATTAGTTGAAAGGACAACCGAATGATTCTCG	1.25	0.533	1.2	0.922	0.0459	0.487	0.292	0.311
TAAATGAGGTTAAAGATCAGGGAACGTGGCGTCG	1.22	2.58	1.64	1.2	4.01	3.09	0.733	1.12
